# From PubChem BioAssay (Tox21)
# “And” between values parts separate entries of the source, which are not always exact repeats. Equal entries are not always repeated. Inconclusive results are not listed. Where a call stands in place of a potency, no number is given. The source made the active and inactive calls. Unless noted, calls follow the shape of the dose curve; as a rule, active = well fitted curve in the direction sought with a large enough effect in the repeat runs; inconclusive = weak or mixed curves; inactive = no such curve, though single readings can be large; an effect the other way counts as inactive or inconclusive.
# Tests used:
# [1] = qHTS assay to identify small molecule antagonists of the glucocorticoid receptor (GR) signaling pathway - cell viability counter screen (AID 720693); also: nearly all actives have a fitted effect of over 55% in size
# [2] = qHTS assay for identifying genotoxic compounds that show differential cytotoxicity against isogenic chicken DT40 cell lines with known DNA damage response pathways - wild type cell line (AID 743012); also: nearly all actives have a fitted effect of over 60% in size; also: potency is read from the fitted curve at half-maximal effect
# Summary of the method: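 Parental DNA repair-proficient DT40 cells, 300 per well, were pre-incubated ~0.5 h at 37 C/5% CO2, pin-dosed with compounds in DMSO, then incubated 40 h. Viability was read as CellTiter-Glo luminescence after 30 min at room temperature.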
# [3] = qHTS assay for identifying genotoxic compounds that show differential cytotoxicity against isogenic chicken DT40 cell lines with known DNA damage response pathways - Rev3 mutant cell line (AID 743014); also: nearly all actives have a fitted effect of over 55% in size; also: potency is read from the fitted curve at half-maximal effect
# [4] = qHTS assay for identifying genotoxic compounds that show differential cytotoxicity against isogenic chicken DT40 cell lines with known DNA damage response pathways - Rad54/Ku70 mutant cell line (AID 743015); also: nearly all actives have a fitted effect of over 60% in size; also: potency is read from the fitted curve at half-maximal effect
# [5] = qHTS assay to identify small molecule antagonists of the androgen receptor (AR) signaling pathway - cell viability counter screen (AID 743033; also: nearly all actives have a fitted effect of over 45% in size)
# [6] = molecular target: Androgen receptor (Homo sapiens) (UniProt P10275); assay: qHTS assay to identify small molecule antagonists of the androgen receptor (AR) signaling pathway (AID 743035; active = well fitted inhibition curve with a large enough effect in the signal ratio in the repeat runs, not every such curve was filed as active; the % refers to the signal ratio)
# Summary of the method: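 HEK293 cells stably carrying a UAS-driven beta-lactamase reporter (AR-UAS-bla GripTite) were plated for 4 h at 37C, then given compound and the agonist R1881 and incubated 16 h. Reporter activity was read by LiveBLAzer B/G FRET fluorescence after 2 h at room temperature.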
# [7] = molecular target: Androgen receptor (Homo sapiens) (UniProt P10275); assay: qHTS assay to identify small molecule agonists of the androgen receptor (AR) signaling pathway using the MDA cell line (AID 743040; also: nearly all actives have a fitted effect of over 20% in size)
# Summary of the method: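 MDA-kb2 breast carcinoma cells carrying MMTV-luciferase (responsive to AR and GR), plated 5 h then treated 16 h with compounds at 37C, 0% CO2. Read-out was ONE-Glo luminescence after 30 min at room temperature.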
# [8] = qHTS assay to identify small molecule antagonists of the androgen receptor (AR) signaling pathway using the MDA cell line - cell viability counter screen (AID 743041; also: nearly all actives have a fitted effect of over 45% in size; also: potency is read from the fitted curve at half-maximal effect)
# Summary of the method: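 MDA-kb2 AR-luc cells (MMTV-luciferase, AR/GR responsive) treated with compounds plus R1881 agonist for 16 h at 37C. CellTiter-Fluor added at 15.5 h; fluorescence read after 30 min in the same wells.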
# [9] = molecular target: Androgen receptor (Homo sapiens) (UniProt P10275); assay: qHTS assay to identify small molecule antagonists of the androgen receptor (AR) signaling pathway using the MDA cell line (AID 743042; also: nearly all actives have a fitted effect of over 55% in size)
# Summary of the method: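 MDA-kb2 breast carcinoma cells carrying MMTV-luciferase (AR/GR responsive) were co-treated with compounds and the agonist R1881 for 16 h at 37C. Inhibition read as ONE-Glo luminescence; CellTiter-Fluor fluorescence measured in parallel for cytotoxicity.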
# [10] = qHTS assay to identify small molecule antagonists of the thyroid receptor (TR) signaling pathway - cell viability counter screen (AID 743064); also: nearly all actives have a fitted effect of over 50% in size; also: potency is read from the fitted curve at half-maximal effect
# Summary of the method: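 Plate GH3.TRE-Luc cells; incubate 4 h at 37 °C; add compound, then T3 to 1 nM final; incubate 23.5 h; add CellTiter-Fluor; incubate 30 min at 37 °C, 5% CO2; read fluorescence.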
# [11] = qHTS assay to identify small molecule antagonists of the thyroid receptor (TR) signaling pathway (AID 743065); also: nearly all actives have a fitted effect of over 55% in size; also: potency is read from the fitted curve at half-maximal effect
# Summary of the method: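 GH3.TRE-Luc rat pituitary cells (two TREs driving luciferase) were dosed with compound, then stimulated with 1 nM T3 (final) for 23.5 h at 37 C. ONE-Glo luminescence was the read-out, with CellTiter-Fluor fluorescence as the cytotoxicity counter-screen.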
# [12] = test system: thyroid hormone receptor (rat, GH3 cells); assay: qHTS assay to identify small molecule agonists of the thyroid receptor (TR) signaling pathway (AID 743066; calls by dose curve)
# [13] = qHTS assay to identify small molecule antagonists of the estrogen receptor alpha (ER-alpha) signaling pathway - cell viability counter screen (AID 743074; calls by dose curve;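 also: HEK293 cells carrying ER-alpha-UAS-bla reporter stimulated with 17beta-estradiol; nearly all actives have a fitted effect of over 45% in size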)
# [14] = qHTS assay to identify small molecule antagonists of the estrogen receptor alpha (ER-alpha) signaling pathway using the BG1 cell line (AID 743080; calls by dose curve;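 also: BG1 cells stimulated with 17beta-estradiol alongside compound; series mostly up to about 70 µM; nearly all actives have a fitted effect of over 25% in size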)
# Summary of the method: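 BG1-Luc-4E2 cells (endogenous full-length ER-alpha, 4xERE luciferase) hormone-starved 5 days in charcoal-stripped FBS, plated 4,000/well for 24 h, then compound plus 17beta-estradiol for 21.5 h at 37 C; ONE-Glo luminescence read.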
# [15] = qHTS assay to identify small molecule antagonists of the estrogen receptor alpha (ER-alpha) signaling pathway using the BG1 cell line - cell viability counter screen (AID 743081);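 also: compound given together with 17beta-estradiol as the ER stimulus; series mostly up to about 70 µM; nearly all actives have a fitted effect of over 45% in size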
# Aromatase (Homo sapiens) = Aromatase (Homo sapiens) (UniProt P11511); assay: qHTS assay to identify aromatase inhibitors (AID 743083)
# [16] = molecular target: Androgen receptor (Homo sapiens) (UniProt P10275); assay: qHTS assay to identify small molecule agonists of the androgen receptor (AR) signaling pathway (AID 743036; active = well fitted activation curve with a large enough effect in the signal ratio in the repeat runs, with a control signal flat, not every such curve was filed as active; the % refers to the signal ratio)
# Summary of the method: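 Reporter line: GeneBLAzer AR-UAS-bla-GripTite (HEK293). Steps: plate cells, 4 h rest, add compounds, 16 h at 37C, add LiveBLAzer B/G substrate, 2 h at RT, read fluorescence.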
# [17] = molecular target: Estrogen receptor (Homo sapiens) (UniProt P03372); assay: qHTS assay to identify small molecule antagonists of the estrogen receptor alpha (ER-alpha) signaling pathway (AID 743069; active = well fitted curve in the direction sought with a large enough effect in the signal ratio in the repeat runs, not every such curve was filed as active; the % refers to the signal ratio)
# Summary of the method: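 HEK293 ER-alpha-UAS-bla GripTite cells, held overnight in 2% charcoal-stripped FBS, 5,000 cells/well, preincubated 4 h, then compound plus 17beta-estradiol for 18 h at 37C. Beta-lactamase read by LiveBLAzer B/G FRET substrate, 2 h at room temperature.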
# [18] = molecular target: Estrogen receptor (Homo sapiens) (UniProt P03372); assay: qHTS assay to identify small molecule agonists of the estrogen receptor alpha (ER-alpha) signaling pathway (AID 743075; calls by dose curve)
# [19] = molecular target: Estrogen receptor (Homo sapiens) (UniProt P03372); assay: qHTS assay to identify small molecule agonists of the estrogen receptor alpha (ER-alpha) signaling pathway using the BG1 cell line (AID 743079); also: nearly all actives have a fitted effect of over 20% in size; also: potency is read from the fitted curve at half-maximal effect
# Estrogen receptor (Homo sapiens), sequence (P03372 whole entry, looked up): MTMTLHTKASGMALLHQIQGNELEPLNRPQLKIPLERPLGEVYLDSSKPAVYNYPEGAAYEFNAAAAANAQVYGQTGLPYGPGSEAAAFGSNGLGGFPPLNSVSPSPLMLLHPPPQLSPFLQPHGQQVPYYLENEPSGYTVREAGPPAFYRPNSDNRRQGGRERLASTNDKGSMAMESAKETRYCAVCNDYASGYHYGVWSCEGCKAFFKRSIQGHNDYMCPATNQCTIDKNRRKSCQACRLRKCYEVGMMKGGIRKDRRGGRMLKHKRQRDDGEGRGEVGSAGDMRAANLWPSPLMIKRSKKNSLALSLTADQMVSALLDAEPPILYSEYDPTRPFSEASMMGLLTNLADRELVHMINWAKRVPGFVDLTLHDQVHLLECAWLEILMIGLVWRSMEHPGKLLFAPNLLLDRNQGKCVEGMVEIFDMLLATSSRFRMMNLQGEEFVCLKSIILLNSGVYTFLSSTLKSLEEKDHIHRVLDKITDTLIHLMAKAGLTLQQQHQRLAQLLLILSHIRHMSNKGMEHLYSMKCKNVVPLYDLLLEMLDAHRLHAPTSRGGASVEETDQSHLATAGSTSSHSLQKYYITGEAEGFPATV
# Aromatase (Homo sapiens), sequence (P11511 whole entry, looked up): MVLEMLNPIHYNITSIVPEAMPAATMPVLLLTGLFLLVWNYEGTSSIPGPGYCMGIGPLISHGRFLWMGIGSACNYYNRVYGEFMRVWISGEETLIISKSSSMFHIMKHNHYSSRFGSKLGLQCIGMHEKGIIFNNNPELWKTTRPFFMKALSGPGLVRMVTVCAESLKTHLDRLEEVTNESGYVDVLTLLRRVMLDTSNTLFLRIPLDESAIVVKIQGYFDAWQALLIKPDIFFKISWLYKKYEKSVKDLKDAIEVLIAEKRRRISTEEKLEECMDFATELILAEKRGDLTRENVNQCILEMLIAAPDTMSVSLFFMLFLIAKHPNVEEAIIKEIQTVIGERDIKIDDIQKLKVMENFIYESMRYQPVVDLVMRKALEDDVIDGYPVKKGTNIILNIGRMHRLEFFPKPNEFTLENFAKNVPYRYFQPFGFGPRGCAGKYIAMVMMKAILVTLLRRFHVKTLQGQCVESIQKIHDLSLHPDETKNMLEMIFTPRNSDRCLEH
# Androgen receptor (Homo sapiens), sequence (P10275 whole entry, looked up): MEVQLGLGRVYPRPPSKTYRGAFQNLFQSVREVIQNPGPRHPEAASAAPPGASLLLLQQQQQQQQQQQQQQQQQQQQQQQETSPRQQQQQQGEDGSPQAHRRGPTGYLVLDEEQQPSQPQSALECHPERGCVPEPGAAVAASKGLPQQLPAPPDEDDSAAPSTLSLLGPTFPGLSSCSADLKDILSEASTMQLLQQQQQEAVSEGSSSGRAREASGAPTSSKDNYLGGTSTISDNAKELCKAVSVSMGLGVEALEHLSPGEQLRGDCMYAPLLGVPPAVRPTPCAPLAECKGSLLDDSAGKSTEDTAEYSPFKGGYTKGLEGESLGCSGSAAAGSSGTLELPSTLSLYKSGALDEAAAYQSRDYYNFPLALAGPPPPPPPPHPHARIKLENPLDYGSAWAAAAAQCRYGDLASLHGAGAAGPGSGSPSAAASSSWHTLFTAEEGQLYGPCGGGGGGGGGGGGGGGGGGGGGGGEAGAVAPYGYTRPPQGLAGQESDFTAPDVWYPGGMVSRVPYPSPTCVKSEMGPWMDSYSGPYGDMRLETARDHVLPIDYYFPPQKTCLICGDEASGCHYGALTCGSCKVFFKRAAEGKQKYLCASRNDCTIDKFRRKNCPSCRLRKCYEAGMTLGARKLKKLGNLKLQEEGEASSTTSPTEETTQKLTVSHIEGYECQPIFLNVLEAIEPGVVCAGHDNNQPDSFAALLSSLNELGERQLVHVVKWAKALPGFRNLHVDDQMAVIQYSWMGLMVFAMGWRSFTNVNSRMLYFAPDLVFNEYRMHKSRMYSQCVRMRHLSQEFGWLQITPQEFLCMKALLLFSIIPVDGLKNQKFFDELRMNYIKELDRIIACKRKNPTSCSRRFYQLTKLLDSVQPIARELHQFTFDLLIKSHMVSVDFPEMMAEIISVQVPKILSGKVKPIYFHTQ
SMILES,outcome [1],Potency [2],Potency [3],Potency [4],outcome [5],Potency [6],Potency [7],Potency [8],outcome [9],Potency [10],Potency [11],outcome [12],Potency [13],Potency [14],outcome [15],outcome (Aromatase (Homo sapiens)),outcome [16],Potency [17],Potency [18],Potency [19]
CCCCCC(C)N (stereo not drawn),inactive,inactive,inactive,inactive,inactive,inactive,inactive,inactive,inactive,inactive,inactive,inactive,inactive,inactive,inactive,inactive,–,–,–,–
NS(=O)(=O)Cc1noc2ccccc12,inactive,inactive,inactive,inactive,inactive,inactive,inactive,–,inactive,inactive,inactive,inactive,inactive,–,inactive,inactive,inactive,–,–,–
Nc1c2c(nc3c1CCC3)CCCC2,inactive,inactive,inactive,inactive,inactive,–,inactive,inactive,inactive,–,–,inactive,inactive,–,inactive,inactive,–,inactive,inactive,inactive
CCOc1ccc2nc(S(N)(=O)=O)sc2c1,inactive,inactive,inactive,inactive,inactive,–,–,inactive,–,inactive,inactive,inactive,inactive,–,inactive,inactive,–,–,inactive,–
CCCCc1ccc2c(n1)[C@@H](c1ccc(OC)cc1C[C@H](C)C(=O)O)[C@H](C(=O)O)[C@H]2c1ccc2c(c1)OCO2,inactive,inactive,inactive,inactive,inactive,–,–,inactive,–,inactive,inactive,inactive,inactive,inactive,inactive,inactive,–,–,inactive,inactive
CCO[Si](OCC)(OCC)c1ccccc1,inactive,inactive,inactive,inactive,inactive,–,–,inactive,–,inactive,inactive,inactive,inactive,–,inactive,–,–,–,–,–
FB(F)F,inactive,inactive,inactive,inactive,inactive,–,–,inactive,–,inactive,–,inactive,inactive,inactive,inactive,inactive,–,inactive,inactive,inactive
CC(C)C(=O)OC(=O)C(C)C,inactive,inactive,inactive,inactive,inactive,–,–,inactive,–,inactive,inactive,inactive,inactive,–,inactive,–,–,–,–,–
CN1CCN(c2cc3c(nn2)Oc2ccccc2N3C)CC1,inactive,inactive,inactive,inactive,inactive,–,–,inactive,–,inactive,inactive,inactive,inactive,–,inactive,inactive,–,–,–,–
O=C1CCCCCCCCCCCCCCO1,inactive,inactive,inactive,inactive,inactive,–,–,inactive,–,inactive,inactive,inactive,inactive,–,inactive,inactive,–,–,–,–
O=C(O)CNC(=O)c1ccccc1,inactive,inactive,inactive,inactive,inactive,–,–,inactive,–,inactive,inactive,inactive,inactive,–,inactive,inactive,–,–,–,–
CC1=NN(c2cc(S(=O)(=O)O)ccc2Cl)C(=O)C1N=Nc1ccccc1 (stereo not drawn),inactive,inactive,inactive,inactive,inactive,–,–,61.1 µM (active),–,–,inactive,inactive,inactive,inactive,–,inactive,–,inactive,inactive,inactive
Cc1c(N)c(=O)n(-c2ccccc2)n1C,inactive,inactive,inactive,inactive,inactive,–,–,inactive,–,inactive,inactive,inactive,inactive,–,–,inactive,–,–,–,–
O=C1NC(=O)C2CC=CCC12 (stereo not drawn),inactive,inactive,inactive,inactive,inactive,–,–,inactive,–,inactive,inactive,inactive,inactive,–,inactive,–,–,–,–,–
CN1CC(=O)N/C1=N/C(=O)Nc1cccc(Cl)c1,inactive,inactive,inactive,inactive,inactive,–,–,inactive,–,inactive,inactive,inactive,inactive,–,inactive,inactive,–,–,inactive,29.8 µM (active) and 5.31 µM (active)
NC(=O)Cc1cccc2ccccc12,inactive,inactive,inactive,inactive,inactive,–,–,inactive,–,inactive,–,–,inactive,–,inactive,inactive,–,–,–,–
NC(=O)N1c2ccccc2CC(=O)c2ccccc21,inactive,5.96 µM (active),5.96 µM (active),5.96 µM (active),inactive,–,–,inactive,–,13.3 µM (active),11.9 µM (active),inactive,inactive,–,inactive,–,–,–,–,–
CC1=CCC(O)(C(C)C)CC1 (stereo not drawn),inactive,inactive,inactive,inactive,inactive,–,–,inactive,–,inactive,inactive,inactive,inactive,inactive,inactive,inactive,–,–,inactive,–
CCN(C=O)CC,inactive,inactive,inactive,inactive,inactive,–,–,inactive,–,inactive,inactive,inactive,inactive,–,inactive,–,–,–,–,–
CC(=O)c1cnccn1,inactive,inactive,inactive,inactive,inactive,–,–,inactive,–,inactive,inactive,inactive,inactive,inactive,inactive,inactive,–,–,inactive,inactive

SMILES,outcome [1],Potency [2],Potency [3],Potency [4],outcome [5],Potency [6],Potency [7],Potency [8],outcome [9],Potency [10],Potency [11],outcome [12],Potency [13],Potency [14],outcome [15],outcome (Aromatase (Homo sapiens)),outcome [16],Potency [17],Potency [18],Potency [19]
C1CCC2=NCCCN2CC1,inactive,inactive,inactive,inactive,inactive,–,–,inactive,–,–,inactive,inactive,inactive,–,inactive,inactive,–,–,–,–
C[N+]1(C)[C@@H]2CC(OC(=O)[C@H](CO)c3ccccc3)C[C@H]1[C@@H]1O[C@@H]12 (stereo partly drawn),inactive,inactive,inactive,inactive,inactive,–,–,inactive,–,–,–,inactive,inactive,inactive,inactive,inactive,–,inactive,inactive,inactive
CCN1C=CN(C)C1C (stereo not drawn),inactive,inactive,inactive,inactive,inactive,–,–,inactive,–,inactive,inactive,inactive,inactive,inactive,inactive,inactive,–,–,inactive,inactive
Clc1cc(Cl)c(Cl)nc1Cl,inactive,inactive,inactive,inactive,inactive,–,–,inactive,–,inactive,inactive,inactive,–,–,inactive,inactive,–,–,–,–
Nc1ccn([C@@H]2O[C@H](CO)[C@@H](O)C2O)c(=O)n1 (stereo partly drawn),inactive,298 nM (active) and 193 nM (active),266 nM (active) and 172 nM (active),376 nM (active) and 172 nM (active),inactive,–,–,inactive,–,531 nM (active) and 486 nM (active),376 nM (active) and 193 nM (active),inactive,inactive,inactive,inactive,inactive,–,–,inactive,inactive
CC(C)C[C@@H](N)C(=O)O,inactive,inactive,inactive,inactive,inactive,–,–,inactive,–,inactive,inactive,inactive,inactive,–,inactive,inactive,–,–,–,–
CCCCCCC#CC(=O)OC,inactive,inactive,inactive,inactive,inactive,–,–,inactive,–,inactive,inactive,inactive,inactive,–,inactive,inactive,–,–,–,–
NO,inactive,inactive,inactive,inactive,inactive,–,–,inactive,–,inactive,inactive,–,inactive,–,inactive,inactive,–,–,–,–
CC1=C(C/C=C(\C)CCC[C@H](C)CCC[C@H](C)CCCC(C)C)C(=O)c2ccccc2C1=O,inactive,inactive,inactive,inactive,inactive,–,–,inactive,–,inactive,inactive,inactive,–,–,inactive,inactive,–,–,–,–
CC(C#N)(CCC(=O)O)N=NC(C)(C#N)CCC(=O)O (stereo not drawn),inactive,inactive,inactive,inactive,inactive,–,–,inactive,–,inactive,inactive,–,inactive,–,inactive,inactive,–,–,–,–
C[N+]1(CC2COC(c3ccccc3)(c3ccccc3)O2)CCCCC1 (stereo not drawn),inactive,26.6 µM (active),29.8 µM (active),26.6 µM (active),inactive,–,–,inactive,–,inactive,inactive,inactive,inactive,–,inactive,inactive,–,–,–,–
CC(C(=O)O)c1cccc(Oc2ccccc2)c1 (stereo not drawn),inactive,inactive,inactive,inactive,inactive,–,–,inactive,–,inactive,–,inactive,inactive,–,inactive,inactive,–,–,–,–
N[C@H](C(=O)O)[C@@H](O)c1ccc(O)c(O)c1,inactive,13.3 µM (active),16.8 µM (active),21.1 µM (active),inactive,–,–,inactive,–,–,–,inactive,inactive,inactive,inactive,inactive,–,inactive,inactive,inactive
C=C(C)C(=O)OCC1CCCO1 (stereo not drawn),inactive,inactive,inactive,inactive,inactive,–,–,inactive,–,inactive,inactive,inactive,inactive,–,inactive,–,–,–,–,–
C[N+](C)(C)CCCCCCCCCC[N+](C)(C)C,inactive,inactive,inactive,inactive,inactive,–,–,inactive,–,–,–,–,inactive,inactive,inactive,–,–,inactive,inactive,inactive
CNCCO,inactive,inactive,inactive,inactive,inactive,–,–,inactive,–,inactive,inactive,inactive,inactive,–,inactive,inactive,–,–,–,–
CC/C=C\CCOC(C)OCC (stereo not drawn),inactive,inactive,inactive,inactive,inactive,–,–,inactive,–,inactive,inactive,inactive,inactive,inactive,inactive,inactive,–,–,–,inactive
CCCn1cc[n+](C)c1C,inactive,inactive,inactive,inactive,inactive,–,–,inactive,–,inactive,inactive,inactive,inactive,–,inactive,inactive,–,–,–,–
O=C(CO)[C@@H](O)[C@H](O)[C@@H](O)CO,inactive,inactive,inactive,inactive,inactive,–,–,inactive,–,inactive,inactive,inactive,inactive,–,inactive,inactive,–,–,inactive,inactive
